In the library only some 4.4% were active in any assay of this set; here they are far more common.
D1 potentiator: enhances dopamine response at the human D1 receptor; P21728; HEK293 TREx D1 cells, calcium flux, dopamine EC20 potentiation; 360,000 compounds, 0.036% hits; potentiation, % at 10 µM; AID 504651; in the data active = potentiation above about 30%; note: 0% is about no effect
Target sequence (P21728 whole entry, looked up): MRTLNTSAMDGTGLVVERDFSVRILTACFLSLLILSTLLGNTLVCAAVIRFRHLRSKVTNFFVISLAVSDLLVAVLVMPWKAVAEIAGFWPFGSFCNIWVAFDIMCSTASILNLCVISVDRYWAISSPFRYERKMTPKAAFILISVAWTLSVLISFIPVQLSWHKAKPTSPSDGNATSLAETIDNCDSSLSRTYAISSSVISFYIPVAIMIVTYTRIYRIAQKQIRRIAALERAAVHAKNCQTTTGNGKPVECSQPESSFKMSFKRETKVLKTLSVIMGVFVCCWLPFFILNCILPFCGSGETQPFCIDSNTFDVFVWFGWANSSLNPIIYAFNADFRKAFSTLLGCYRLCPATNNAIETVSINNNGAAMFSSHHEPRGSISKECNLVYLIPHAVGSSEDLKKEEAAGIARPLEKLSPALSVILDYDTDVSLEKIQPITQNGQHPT
D1 ag: human D1 receptor agonism; 360,000 compounds, 1% hits; activation, % at 2 µM; P21728; HEK293 T-REx D1 cells, calcium flux, agonist mode; note: 0% is about no effect
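Inducible HEK293 T-REx D1 cells, force-coupled to calcium signalling, were plated at 4000 cells/well with tetracycline and held overnight at 30 C. After no-wash calcium dye loading, compound-evoked calcium rise over 180 s flagged agonists.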
TRHR ag: TRH receptor (human) agonism; TRHR cells, calcium flux fluo-8, FDSS agonist mode; activation, % at 2 µM; 360,000 compounds, 0.18% hits; AID 493084; note: 0% is about no effect
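Read-out: compound-evoked intracellular calcium rise in TRHR cells, fluo-8 dye, kinetic FDSS fluorescence at 1 s/cycle following a 10-cycle baseline. Cells cultured overnight before dye loading (30 min–1.5 h, RT).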
USP1 inh: inhibitors of human USP1/UAF1 deubiquitinase; AID 743255; Potency, µM (doses to about 57.1 µM), without a hit: at the top dose activity change, negative = inhibition, hits mostly inhibitors; 390,000 compounds, 0.23% hits; recombinant USP1/UAF1, Ub-Rhodamine cleavage fluorescence; O94782; active = well fitted inhibition curve with a large enough effect; inconclusive = small, poorly fitted or top-dose-only effect; inactive = no such curve, though single readings can be large or run the other way; note: potency is the fitted concentration of half-maximal effect; % is set by controls: 0 for no effect and ±100 for the full control effect; nearly all actives have a fitted effect of over 60% in size
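In this screen, compounds sit with the deubiquitinase complex (1nM) for 15 min at room temperature before Ub-Rho is added at 150nM final. Fluorescence rise is then followed for 6 reads every 60 seconds.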
D1 antag: human D1 dopamine receptor antagonism | HEK293 TREx D1 cells, calcium flux, dopamine EC80; hits give low values | activity change, negative = inhibition, % at 10 µM | 360,000 compounds, 3.2% hits | AID 504652; in the data active = activity change below about -30%; note: % is set by controls: 0 for no effect and ±100 for the full control effect
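Cells carrying a force-coupled, tetracycline-inducible human D1 receptor report calcium flux. Each well gets a 10 s baseline, compound with 180 s monitoring, then an EC80 dopamine stimulus with a second 180 s kinetic read.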
TRHR enhancer: allosterically enhances the human TRH receptor; TRHR cells, fluo-8 calcium fluorescence, EC20 TRH enhancement; enhancement, % at 2 µM; 360,000 compounds, 0.66% hits; in the data active = enhancement above about 30%; note: 0% is about no effect
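TRHR-expressing cells loaded with fluo-8 calcium dye were read kinetically (ex 480/em 530) during compound addition, then stimulated with an EC20 of TRH (10 nM final). Enhancement of the Gq-mediated intracellular calcium response was scored.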
* marks the source's active call; other numbers are inactive results; ? = inconclusive; . = no result given. Cut-off read from the data, not from the text of the source, unless noted: active = activation above about 30%; inactive = the rest.

SMILES | D1 potentiator | D1 ag | TRHR ag | USP1 inh | D1 antag | TRHR enhancer
Cc1sc2c(c1C)c(=O)n(-c1ccc(Cl)cc1)c(=O)n2Cc1c(F)cccc1Cl | 1 | -2 | 0 | -12% | -1 | 2
COc1ccc(C2CCCN2C(=S)Nc2cccc(Cl)c2)cc1OC (configuration not stated) | 1 | 2 | 0 | -9% | -2 | 8
COC(=O)c1ccccc1NC(=O)CNc1ccc(F)c(S(=O)(=O)N2CCOCC2)c1 | 2 | 0 | 0 | -10% | -51* | 1
Cc1noc(C)c1COc1ccccc1C(=O)N(C)Cc1ccc(F)cc1 | -4 | 2 | 1 | -28% | -11 | -7
O=C(NNC(=S)Nc1ccccc1)c1cccnc1 | 3 | 7 | 0 | -21% | 0 | 41*
COc1ccccc1OCC(=O)NCC1(N2CCOCC2)CCCCC1 | 0 | -2 | 0 | -26% | -19 | -4
O=C(NCCCn1ccnc1)c1ccc(NS(=O)(=O)c2ccc(Cl)c(Cl)c2)cc1 | 11 | 34* | -1 | -15% | 0 | 2
COc1ccc(Nc2nc(NCc3ccco3)nc(N/N=C/c3ccccc3F)n2)cc1 | -6 | 2 | 0 | -7% | -42* | -4
CN(CC(=O)NCc1cccs1)S(=O)(=O)c1cccc2cccnc12 | . | 1 | 0 | -2% | 7 | -5
O=C(N/N=C\c1ccncc1)c1ccccc1O | -2 | 0 | 0 | 4% | 0 | -1
Cc1ccc(C(=O)CC2(O)C(=O)N(Cc3ccccc3Cl)c3ccccc32)o1 (configuration not stated) | 11 | -1 | 0 | 0% | -31* | 0
O=C(Nc1ccccc1)N1CCCN(c2ccc(C(F)(F)F)cc2[N+](=O)[O-])CC1 | -3 | 11 | 2 | -6% | -8 | -4
O=C(CNS(=O)(=O)c1c(Cl)cccc1Cl)OCc1csc(-c2ccccc2)n1 | 0 | 7 | 0 | -8% | -48* | -3
Cc1nnc(NC(=O)CSc2nc3ccccc3o2)s1 | 5 | 1 | 0 | ? | -1 | -3
Cc1ccc(O)c(C(=O)c2cc(C#N)c(=O)n(C(C)c3ccccc3)c2)c1 (configuration not stated) | -3 | 2 | 10 | -6% | 12 | 7
CCc1cc2ccc(C)c(C)c2nc1SCC(=O)Nc1cc(C)on1 | 3 | 0 | 1 | -1% | 14 | 2
CCc1ccc(N2C(=O)CN(Cc3ccc(OC)c(OC)c3)C2=S)cc1 | 0 | 2 | 0 | -9% | -83* | 4
Cc1ccc(NC(=O)CN2CCc3ccccc3C2)cc1S(=O)(=O)N1CCOCC1 | -7 | 2 | 0 | -23% | -9 | 3
COc1ccccc1N1CCN(c2ccc(-c3nc(-c4ccccc4)no3)cc2[N+](=O)[O-])CC1 | 2 | 0 | 0 | -24% | 9 | -5
CCOC(=O)c1sc(NC(=O)CSc2nccc(C)n2)c(C#N)c1C | -1 | 4 | 0 | -4% | . | -3
Fc1ccc(F)c(CNc2ncnc3cc(Cl)ccc23)c1 | -8 | 11 | 3 | -13% | -30* | -5
Cc1cc(Nc2cccc(Cl)c2)c2ccccc2n1 | -10 | 17 | -1 | -8% | -65* | -2
Cc1ccn2c(Nc3ccc4c(c3)OCCO4)c(-c3ccc(N(C)C)cc3)nc2c1 | -4 | 0 | 0 | -22% | 4 | 7
Cn1c(Sc2ccc(Br)cc2)c(C=O)c2ccccc21 | -8 | 4 | 0 | -6% | -63* | 17
COc1ccc(-n2c(=O)c(CCC(=O)N3CCN(c4cccc(OC)c4)CC3)nc3ccccc32)cc1 | . | . | . | -14% | . | .
